Results on 16 molecules are retold here after PubChem BioAssay.

Structures are written as SMILES. For part of these data: Entries with a potency or affinity are not part of this list. The source made the active and inactive calls.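 The calls were made as follows, unless noted: active = fitted half-maximal concentration within the tested range, moderate curve steepness, significant signal drop, and little compound fluorescence or bead-linkage interference; inactive = the rest.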

Experiment [1] deals with Cell division control protein 42 homolog (Homo sapiens) (UniProt P60953). In words: activated mutant Cdc42 GTP-binding inhibitors, dose response, biochemical, multiplex bead flow cytometry, Bodipy-FL-GTP (AID 1333;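 active = fitted half-maximal concentration within the tested dose range, moderate curve steepness, a statistically real signal drop, and little compound fluorescence or tag-binding interference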). For orientation: Flow cytometry measures light scatter and fluorescence of single cells or particles in a stream.
Cell division control protein 42 homolog (Homo sapiens), sequence (P60953 whole entry, looked up): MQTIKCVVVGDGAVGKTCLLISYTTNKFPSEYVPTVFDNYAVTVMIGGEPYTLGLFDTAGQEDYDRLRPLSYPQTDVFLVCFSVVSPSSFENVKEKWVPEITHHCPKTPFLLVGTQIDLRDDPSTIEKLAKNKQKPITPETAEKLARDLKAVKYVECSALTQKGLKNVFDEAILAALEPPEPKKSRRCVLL
For experiment [2] the target is unchanged. In words: wildtype Cdc42 GTP-binding inhibitors, dose response, biochemical, multiplex bead flow cytometry, Bodipy-FL-GTP (AID 1334). To be noted: bead-based flow cytometry, Bodipy-FL-GTP binding to GST-Cdc42; at 100 µM (top of the series) unless noted.
Experiment [3] deals with GTPase HRas (Homo sapiens) (UniProt P01112). In words: inhibitors of GTP binding to wildtype Ras, dose response, biochemical, multiplex bead flow cytometry (AID 1335;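 active = fitted half-maximal concentration within 10 nM to 100 µM, steepness 0.5 to 2, significant signal drop, low assay interference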). To be noted: bead-based flow cytometry, Bodipy-GTP binding to GST-Ras; at 100 µM (top of the series) unless noted.
GTPase HRas (Homo sapiens), sequence (P01112 whole entry, looked up): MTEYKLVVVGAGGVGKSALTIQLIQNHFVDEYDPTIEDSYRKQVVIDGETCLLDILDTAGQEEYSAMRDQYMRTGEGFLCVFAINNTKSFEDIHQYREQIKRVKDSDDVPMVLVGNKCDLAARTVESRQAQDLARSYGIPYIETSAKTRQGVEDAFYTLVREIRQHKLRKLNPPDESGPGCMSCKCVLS
The subject of experiment [4] is Ras-related protein Rab-7a (dog), GTP binding. In words: Rab7 GTP binding inhibitors, potency, dose response, biochemical, wildtype, multiplex bead flow cytometry (AID 1336; call rule not given here).
Experiment [5] deals with Ras-related C3 botulinum toxin substrate 1 (Homo sapiens) (UniProt P63000). In words: wildtype Rac1 GTP binding inhibitors, dose response, biochemical, multiplex bead flow cytometry (AID 1340;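 active = dose curve with midpoint inside tested range, moderate steepness, plateau gap beyond fit error, low compound glow and bead-link interference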). To be noted: GST-Rac1 beads, Bodipy-FL-GTP binding; at 100 µM (top of the series) unless noted.
The target of experiment [6] is GTPase HRas (Homo sapiens) (UniProt P01112). Briefly: activated Ras mutant GTP binding inhibitors, dose response, biochemical, multiplex bead flow cytometry (AID 1341;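 active = dose-response curve with midpoint inside the tested range, moderate steepness, significant amplitude and little compound fluorescence or bead-attachment interference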;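 also: GST-tagged constitutively activated Ras mutant immobilized on beads and multiplexed with other GTPases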).

Regarding `Cc1ccc(COc2ccsc2C(=O)O)cc1`, the result in experiment [1], in experiment [4] and in experiment [6] was inactive. In experiment [2], this molecule came in with a fluorescence, percent of control (lower = inhibition) of 99.7%. In addition, in experiment [3], the GTP binding, percent of control is 115%. In experiment [5], the GTP binding signal, raw median fluorescence (lower = inhibition) (MCF (arbitrary fluorescence units)) stood at 82.4.
On to `CCOC(=O)CNC(=O)c1cccnc1SCCc1ccccc1`, for which the molecule was classed as inactive in experiment [1], in experiment [4] and in experiment [6]. The fluorescence, percent of control (lower = inhibition) in experiment [2] came to 46.7%. The molecule further registered a GTP binding, percent of control in experiment [3] of 125%. This molecule also displayed a GTP binding signal, raw median fluorescence (lower = inhibition) (MCF (arbitrary fluorescence units)) in experiment [5] of 65.
In the case of `CCC(OC(=O)c1cc2sccc2n1C)C(=O)NCc1ccco1` (stereo unspecified), the outcome in experiment [1], in experiment [4] and in experiment [6] was inactive. The fluorescence, percent of control (lower = inhibition) in experiment [2] stood at 54.2%. This molecule also displayed a GTP binding, percent of control in experiment [3] of 63%. The molecule also gave a GTP binding signal, raw median fluorescence (lower = inhibition) (MCF (arbitrary fluorescence units)) in experiment [5] of 212.
Consider `O=C(NCc1cccnc1)c1cccn2c(=O)c3sccc3nc12`, for which the molecule was called inactive in experiment [1], in experiment [4] and in experiment [6]. Moreover, the fluorescence, percent of control (lower = inhibition) in experiment [2] is 32.5%. The molecule further came in with a GTP binding, percent of control in experiment [3] of 74.9%. The molecule also displayed a GTP binding signal, raw median fluorescence (lower = inhibition) (MCF (arbitrary fluorescence units)) in experiment [5] of 162.
As for `Cc1cc2ccccn2c1C(=O)c1cccc([N+](=O)[O-])c1`, the outcome in experiment [1], in experiment [4] and in experiment [6] was inactive. The fluorescence, percent of control (lower = inhibition) in experiment [2] is 34%. The molecule also returned a GTP binding, percent of control in experiment [3] of 81.2%. Besides, the GTP binding signal, raw median fluorescence (lower = inhibition) (MCF (arbitrary fluorescence units)) in experiment [5] turned out to be 250.
Regarding `CCc1nnc(NS(=O)(=O)c2ccc(Nc3ccc4nonc4c3[N+](=O)[O-])cc2)s1`, the molecule was classed as inactive in experiment [1], in experiment [4] and in experiment [6]. Moreover, the fluorescence, percent of control (lower = inhibition) in experiment [2] worked out at 26.3%. For the same molecule, the GTP binding, percent of control in experiment [3] is 65.4%. This molecule had a GTP binding signal, raw median fluorescence (lower = inhibition) (MCF (arbitrary fluorescence units)) in experiment [5] of 147.
Turning to `Cc1cc(C)n2nc(SCCOc3ccccc3F)nc2n1`, the result in experiment [1], in experiment [4] and in experiment [6] was inactive. In experiment [2], this molecule displayed a fluorescence, percent of control (lower = inhibition) of 34.1%. This molecule registered a GTP binding, percent of control in experiment [3] of 72.5%. The GTP binding signal, raw median fluorescence (lower = inhibition) (MCF (arbitrary fluorescence units)) in experiment [5] is 144.
On to `CNc1ncc(C(=O)c2ccc(Br)cc2)s1`, for which the molecule was classed as inactive in experiment [1], in experiment [4] and in experiment [6]. In experiment [2], this molecule registered a fluorescence, percent of control (lower = inhibition) of 37.3%. In experiment [3], this molecule came in with a GTP binding, percent of control of 85.2%. In experiment [5], this molecule displayed a GTP binding signal, raw median fluorescence (lower = inhibition) (MCF (arbitrary fluorescence units)) of 277.
Regarding `Cc1ccc(CN2CC34C=CC(C)(O3)C(C(=O)O)C4C2=O)cc1` (stereo unspecified), the molecule was called inactive in experiment [1], in experiment [4] and in experiment [6]. The molecule also showed a fluorescence, percent of control (lower = inhibition) in experiment [2] of 60.3%. In experiment [3], the GTP binding, percent of control was 87.8%. The same molecule had a GTP binding signal, raw median fluorescence (lower = inhibition) (MCF (arbitrary fluorescence units)) in experiment [5] of 33.4.
On to `O=C1CS/C(=N/N=C2C3CC4CC(C3)CC2C4)N1`, for which the result in experiment [1], in experiment [4] and in experiment [6] was inactive. In experiment [2], this molecule came in with a fluorescence, percent of control (lower = inhibition) of 48.5%. In addition, in experiment [3], the GTP binding, percent of control was 68.2%. In addition, the GTP binding signal, raw median fluorescence (lower = inhibition) (MCF (arbitrary fluorescence units)) in experiment [5] stood at 214.
Regarding `COc1ccccc1N1CCN(S(=O)(=O)c2cccc(F)c2)CC1`, the outcome in experiment [1], in experiment [4] and in experiment [6] was inactive. In experiment [2], this molecule registered a fluorescence, percent of control (lower = inhibition) of 49%. Also, the GTP binding, percent of control in experiment [3] stood at 62.4%. Besides, in experiment [5], the GTP binding signal, raw median fluorescence (lower = inhibition) (MCF (arbitrary fluorescence units)) was determined as 213.
Take `COc1cccc2c(SCC(=O)N/N=C/c3ccc(O)cc3O)cc(C)nc12`: the call in experiment [1], in experiment [4] and in experiment [6] was inactive. In experiment [2], this molecule displayed a fluorescence, percent of control (lower = inhibition) of 29.6%. In addition, the GTP binding, percent of control in experiment [3] stood at 62.9%. The same molecule registered a GTP binding signal, raw median fluorescence (lower = inhibition) (MCF (arbitrary fluorescence units)) in experiment [5] of 110.
Turning to `NS(=O)(=O)c1ccc(CCN2C(=O)/C(=C\c3ccc(Cl)cc3)SC2=S)cc1`, the call in experiment [1], in experiment [4] and in experiment [6] was inactive. The molecule further returned a fluorescence, percent of control (lower = inhibition) in experiment [2] of 29%. This molecule also displayed a GTP binding, percent of control in experiment [3] of 76.5%. Besides, in experiment [5], the GTP binding signal, raw median fluorescence (lower = inhibition) (MCF (arbitrary fluorescence units)) was 242.
On to `O=C(/C=C/c1ccccc1)NC(NC(=S)Nc1ccc(C(=O)O)cc1)C(Cl)(Cl)Cl` (stereo unspecified), for which the call in experiment [1], in experiment [4] and in experiment [6] was inactive. This molecule also registered a fluorescence, percent of control (lower = inhibition) in experiment [2] of 35.2%. This molecule displayed a GTP binding, percent of control in experiment [3] of 78.3%. In experiment [5], this molecule yielded a GTP binding signal, raw median fluorescence (lower = inhibition) (MCF (arbitrary fluorescence units)) of 178.
As to `Cc1ccc(N=Nc2c(N)[nH]n3c(=O)c4c(nc23)CCCC4)cc1`, the call in experiment [1], in experiment [4] and in experiment [6] was inactive. The fluorescence, percent of control (lower = inhibition) in experiment [2] was 31.3%. The molecule also returned a GTP binding, percent of control in experiment [3] of 72.8%. Further, the GTP binding signal, raw median fluorescence (lower = inhibition) (MCF (arbitrary fluorescence units)) in experiment [5] is 166.
On to `Cn1c(/C(C#N)=C/c2ccncc2)nc2ccccc21`, for which the outcome in experiment [1], in experiment [4] and in experiment [6] was inactive. This molecule also returned a fluorescence, percent of control (lower = inhibition) in experiment [2] of 36.7%. This molecule also yielded a GTP binding, percent of control in experiment [3] of 87.2%. The molecule further yielded a GTP binding signal, raw median fluorescence (lower = inhibition) (MCF (arbitrary fluorescence units)) in experiment [5] of 266.
